# PPC-1+TRAIL kill = kills PPC-1 cancer cells in the presence of TRAIL | 0.41% of 220,000 active | PPC-1 cells + TRAIL, ATPLite viability luminescence | AID 1443 | cell killing (% activity), % at 4 µM or 5 µM;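 active = cell killing above 50% in the first pass at 4 µM, then a duplicate retest at 5 µM averaging 50% or more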;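 also: plate controls were cells with TRAIL plus DMSO for no effect and medium-only wells lacking cells for full effect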
# SENP7 block = inhibitors of human SENP7 protease; recombinant SENP7, Z-RLRGG-aminoluciferin luminescence, 40 min; inhibition, % at 5 µM; 1.5% of 330,000 active;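 active = inhibition above about 50% at the single test dose, limit read from the data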;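 also: plate controls were DMSO with enzyme for no effect and no enzyme buffer wells for full effect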
# Target sequence (Q9BQF6 706-1050 limits assumed): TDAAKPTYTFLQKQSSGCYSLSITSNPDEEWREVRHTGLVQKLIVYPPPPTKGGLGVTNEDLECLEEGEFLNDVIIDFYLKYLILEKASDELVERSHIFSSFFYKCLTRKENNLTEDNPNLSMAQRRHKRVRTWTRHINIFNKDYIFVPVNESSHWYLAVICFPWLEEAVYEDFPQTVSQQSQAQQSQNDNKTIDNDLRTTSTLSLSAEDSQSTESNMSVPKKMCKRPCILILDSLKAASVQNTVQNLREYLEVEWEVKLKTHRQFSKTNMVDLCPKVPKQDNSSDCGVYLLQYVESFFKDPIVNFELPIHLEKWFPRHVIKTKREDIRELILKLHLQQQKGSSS
# SENP6 inh = SENP6 protease inhibition; Q9GZR1; Recombinant SENP6 catalytic domain, aminoluciferin luminescence; inhibition, % at 10 µM; 1.8% of 330,000 active; AID 2599;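 active = inhibition above about 50% at the single tested dose, limit read from the data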;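 also: plate controls were DMSO wells with enzyme for no effect and DMSO wells lacking enzyme for full effect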
# SENP8 block-1 = SENP8 protease inhibition. Q96LD8. purified SENP8, Z-RLRGG-aminoluciferin cleavage, luminescence. inhibition, % at 10 µM. 1.2% of 330,000 active; in the data active = inhibition above about 50%
# Target sequence (Q96LD8 whole entry, looked up): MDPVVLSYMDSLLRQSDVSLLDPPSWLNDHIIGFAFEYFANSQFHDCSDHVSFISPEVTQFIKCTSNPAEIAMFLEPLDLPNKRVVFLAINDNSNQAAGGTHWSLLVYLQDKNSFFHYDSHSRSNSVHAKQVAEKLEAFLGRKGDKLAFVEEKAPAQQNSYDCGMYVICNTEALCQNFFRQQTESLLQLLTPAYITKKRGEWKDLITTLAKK
# TRAIL sens C8 = caspase-8 TRAIL sensitization; 1% of 360,000 active; inhibition (viability loss, TRAIL sensitization), % at 10 µM; NB7+C8 cells + TRAIL, ATPlite viability luminescence;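 active = compounds causing at least 50% loss of cell viability in the single-dose screen, relative to plate controls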
# SENP8 block-2 = SENP8 (human) protease inhibition; Q96LD8; recombinant SENP8, Nedd8 substrate fluorescence; inhibition, % at 20 µM; 0.64% of 360,000 active; AID 602440; in the data active = inhibition mostly above about 40%, no sharp cut-off; inactive = mostly below about 27%
# SENP8 conf = confirmation of human SENP8 protease inhibitors; 40% of 6,200 active; inhibition, % at 12.5 µM; Recombinant SENP8, Z-RLRGG-aminoluciferin luminescence, 60 min; shares compounds with SENP7 block; AID 488912;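 active = mean inhibition across replicates above about 50%, limit read from the data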
# SENP6 confirm = confirmation of human SENP6 protease inhibitors; 58% of 6,200 active; inhibition, % at 12.5 µM; recombinant SENP6, Z-RLRGG-aminoluciferin luminescence; shares compounds with SENP7 block; AID 488915
# SENP7 confirm = human SENP7 inhibition, confirmed. recombinant SENP7, Z-RLRGG-aminoluciferin luminescence, 40 min. inhibition, % at 12.5 µM. 69% of 6,200 active. shares compounds with SENP7 block
# Casp3 select = selectivity test for SENP inhibitors: human caspase-3 inhibition | shares compounds with SENP7 block | purified caspase-3, Z-DEVD-aminoluciferin luminescence, 60 min | inhibition, % at 12.5 µM | 60% of 6,200 active;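 active = mean inhibition above about 50%, limit read from the data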;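 also: plate controls were enzyme with DMSO for no effect and wells without caspase-3 for full effect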
# SENP luc ctr = luminescence interference (SENP counter-screen); shares compounds with SENP7 block; 39% of 6,200 active; Pre-incubated SENP8/Z-RLRGG-aminoluciferin, luciferase luminescence interference; AID 488919; inhibition, % at 12.5 µM;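 active = mean inhibition above about 50% when retested at one dose, limit read from the data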;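 also: plate controls were DMSO wells with completed reaction for no effect and substrate without enzyme for full effect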
# Active calls of the source: *; x = no result given. Most compounds without a hit are left out; they make up all but 3% or so of the library.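 The calls were made as follows, unless noted: active = mean inhibition above about 50% in the one-dose retest (limit read from the data); inactive = the rest.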
SMILES,PPC-1+TRAIL kill,SENP7 block,SENP6 inh,SENP8 block-1,TRAIL sens C8,SENP8 block-2,SENP8 conf,SENP6 confirm,SENP7 confirm,Casp3 select,SENP luc ctr
CCN1CCN(c2nc(N)c([N+](=O)[O-])c(Nc3cccc(C)c3)n2)CC1,24,-7,-9,-8,4,19,x,x,x,x,x
O=C(Nc1nc2ccccc2[nH]1)c1cccc([N+](=O)[O-])c1,24,26,2,-13,16,5,x,x,x,x,x
O=C(CCCN1C(=O)/C(=C/c2ccccc2)SC1=S)Nc1ccc(C(=O)O)c(O)c1,x,20,79*,73*,-3,18,73*,72*,84*,32,76*
COc1ccc(NCC(=O)N/N=C/C2CCCCC2)cc1,4,7,-2,2,0,22,x,x,x,x,x
CCN(CC)S(=O)(=O)c1cccc(NC(=O)C2CC(=O)N(c3ccc4c(c3)OCCO4)C2)c1 (centres undefined),x,-8,-15,-8,-4,2,x,x,x,x,x
c1ccc(-c2onc3cc4c(cc23)OCCO4)cc1,2,76*,89*,78*,20,-183,9,92*,101*,86*,92*
Oc1c(C=Nc2ccccc2)sc2ccccc12,x,101*,97*,97*,17,-105,92*,100*,103*,98*,16
Cc1ccccc1S(=O)(=O)NC(=O)C1(C)CCN1C(=O)C(C)(C)c1ccccc1 (centres undefined),x,x,x,x,-21,-1,x,x,x,x,x
C=CCOC(=O)C1=C(C)NC(SCC(N)=O)=C(C#N)C1c1cccs1 (centres undefined),29,9,-14,-3,9,-58,x,x,x,x,x
CCn1c(SCc2ccccc2Cl)nc2ccccc21,15,17,59*,17,7,32,42,44,71*,27,20
CCN(CC)S(=O)(=O)c1cccc(N=NC2=C(O)CCCC2=O)c1,-6,3,1,-2,24,16,x,x,x,x,x
CC1CCN(S(=O)(=O)c2ccc3nc(N4CCN(c5ccccc5)CC4)ccc3c2)CC1,x,-5,7,-1,x,x,x,x,x,x,x
Cc1cc(C(=O)COc2cccc3cccnc23)c(C)n1C,19,29,79*,13,-8,-127,8,7,7,10,9
O=C(Nc1cccc(Cl)c1)c1ccc(OC(=S)N2CCOCC2)cc1,-2,79*,33,3,36,10,21,10,78*,47,1
COc1ccc(C(=O)c2c(-c3ccsc3)oc3ccc(-c4ccc(OC)cc4)cc23)cc1,x,0,-2,-8,x,x,x,x,x,x,x
CC(=O)Nc1ccc2nc(NC(=O)c3ccc([N+](=O)[O-])s3)sc2c1,5,22,64*,41,x,x,6,8,4,20,-1
COC(=O)c1ccc(-c2ccc(C(c3c(C)[nH][nH]c3=O)c3c(C)[nH][nH]c3=O)o2)cc1,x,7,15,4,0,-16,x,x,x,x,x
Nn1c(Nc2ccccc2)nc2ccccc21,2,42,67*,28,15,24,51*,47,81*,73*,59*
Cc1ccccc1/C=N/NC(=O)c1ccc(-n2cnnn2)cc1,x,3,-5,2,7,-13,x,x,x,x,x
O=C(O)c1cccc(N/N=C/c2ccc(OC(F)(F)F)cc2)c1,x,34,99*,98*,21,12,-6,100*,103*,94*,99*
Cc1ccc(N(C(=O)c2ccco2)C2C=CS(=O)(=O)C2)cc1 (centres undefined),27,0,3,8,8,4,x,x,x,x,x
Nc1ccc2c(c1)C(=O)c1ccccc1C2=O,x,4,53*,31,10,9,55*,50*,80*,54*,8
CC1CC(=O)Nc2ccc([N+](=O)[O-])cc2N1C (centres undefined),-10,-1,0,2,0,14,x,x,x,x,x
COc1nc(SCC(=O)Nc2ccccc2Cl)nc(N(C)C)n1,-23,2,85*,-3,0,11,12,8,3,7,13
CCCc1nnc(NC(=O)c2nc(S(=O)(=O)Cc3ccc(C)cc3)ncc2Cl)s1,x,-4,1,-1,25,8,x,x,x,x,x
SMILES,PPC-1+TRAIL kill,SENP7 block,SENP6 inh,SENP8 block-1,TRAIL sens C8,SENP8 block-2,SENP8 conf,SENP6 confirm,SENP7 confirm,Casp3 select,SENP luc ctr
CCOC(=O)c1c(N)sc(C(=O)Nc2ccccc2F)c1C,37,78*,81*,74*,45,-73,63*,63*,88*,67*,33
Cc1ccnc(NC(=O)c2ccc(C(=O)c3ccccc3)cc2)c1,x,70*,80*,73*,69*,-1,72*,69*,93*,85*,78*
COc1ccc(/C(C)=N/OCC(=O)Nc2nc3ccccc3s2)cc1,10,16,-2,19,17,6,x,x,x,x,x
O=C(NNC(=O)C1CCCN(c2ncccn2)C1)c1ccncc1 (centres undefined),9,2,7,3,0,-26,x,x,x,x,x
CC(C)(C)C(=O)Nc1cccc(C(=O)c2cccc(NC(=O)C(C)(C)C)c2)c1,12,11,-6,-12,8,24,x,x,x,x,x
CC(=O)Nc1ccc(NC(=O)CC2Nc3cccc4cccc(c34)NC2=O)cc1 (centres undefined),10,75*,93*,75*,-14,-91,-3,-2,5,4,-3
CC1(C)CC(=O)C2=C(C1)OC1=C(C(=O)CC(C)(C)C1)C2c1ccccc1Cl,x,x,x,x,-3,-288,x,x,x,x,x
Fc1ccccc1-c1nc(-c2ccc(Br)o2)no1,x,89*,84*,85*,26,12,-12,83*,97*,68*,23
COc1ccc(NC(=O)Nc2ccccc2SC)cc1,12,98*,96*,92*,35,20,95*,96*,101*,96*,16
Nc1ccc(-n2nc3ccccc3n2)cc1,x,64*,41,38,12,-452,36,56*,87*,60*,67*

# Screening data: PubChem, Sanford-Burnham Center for Chemical Genomics
